14 compounds from PubChem BioAssay can be followed below.

Assay [1] is described as follows: inhibitors of TNFa-induced NFkB p65 translocation, primary screen, imaging, HUVEC, MLSMR starter and 10KST1 sets (AID 438;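 active means inhibition above 20% together with a positive visual image hit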;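 further: compound added about 3h40 before a 20 min TNFalpha stimulation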;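 on inhibition: signal is the nuclear over cytoplasmic p65 intensity ratio per well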). Conditions: HUVEC TNFa-induced p65 nuclear translocation; cell count: measured here: nuclei count (cytotoxicity indicator), at 2.08 µM; inhibition: at 2 µM, stronger effect = higher value, 0% TNFa-plus-vehicle, 100% no-TNFa wells.
Assay [2] in a line: reduction of polyQ htt aggregates in cells – imaging, exon1htt(103Q)mCFP cells, high-content imaging, primary screen (AID 483;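 active means visual image review flags a hit and inhibition of aggregation exceeds 20%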;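 further: compound exposure lasted 3 days before fixation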;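 on nuclei count: percent of the per-plate median nuclei count of sample wells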). Conditions: exon1htt(103Q)mCFP cell line, aggregate imaging, at 2 µM; inhibition of aggregation: stronger effect = higher value; nuclei count: measured here: cell count, toxicity.
Assay [3] is described as follows: endothelial E-selectin expression blockers – imaging, HUVEC, immunofluorescence, MLSMR starter and 10KST1 sets, primary screen (AID 487;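 active means visually confirmed hit in the image check and inhibition above 20%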;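 on inhibition: signal is fraction of cell area covered by stained E-selectin grains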;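 on nuclei count: 100% = median nuclei count of all wells on the same plate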). To be noted: HUVEC TNFalpha-induced E-selectin immunofluorescence imaging, at 2 µM; inhibition: stronger effect = higher value; nuclei count: measured here: cell number, toxicity.
Assay [4] addresses Voltage-gated potassium channel subunit beta-2 (Rattus norvegicus) (UniProt P62483). Put plainly: inhibitors of rat Kvbeta2 reductase activity – biochemical, NADPH fluorescence, primary screen (AID 622;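 active means fluorescence slope higher than the sample average by over 3 SD, cut at about -0.22 in these data, passing the limit was not always enough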;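 further: slope of raw intensity against log time taken from 70 to 1610 s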). To be noted: recombinant KvBeta, 4-cyanobenzaldehyde reduction, at 10 µM, stronger effect = higher value.
Assay [5] has the same target. In words: enhancers of rat Kvbeta2 NADPH turnover – biochemical, NADPH fluorescence, primary screen (AID 623;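 active means NADPH fluorescence slope more negative than the mean of all samples by about 3 SD, 99.7% confidence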;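 further: fluorescence intensity change per second fitted from 20 to 320 s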). To be noted: Recombinant KvBeta, NADPH fluorescence decrease slope, 10 min; at 10 µM; stronger effect = lower value.
In assay [6] the target is Alpha-2C adrenergic receptor (Homo sapiens) (UniProt P18825). In words: compounds altering alpha2C-coupled GIRK flux – cell-based, HEK293 alpha2C/GIRK1/2, thallium flux, primary screen (AID 624).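 Further: slope of fluorescence ratio to pre-addition baseline per second over 15 to 24 s.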 To be noted: thallium flux BTC fluorescence, at 10 µM, actives lie on both sides.
Chain of Alpha-2C adrenergic receptor (Homo sapiens) (P18825 whole entry, looked up): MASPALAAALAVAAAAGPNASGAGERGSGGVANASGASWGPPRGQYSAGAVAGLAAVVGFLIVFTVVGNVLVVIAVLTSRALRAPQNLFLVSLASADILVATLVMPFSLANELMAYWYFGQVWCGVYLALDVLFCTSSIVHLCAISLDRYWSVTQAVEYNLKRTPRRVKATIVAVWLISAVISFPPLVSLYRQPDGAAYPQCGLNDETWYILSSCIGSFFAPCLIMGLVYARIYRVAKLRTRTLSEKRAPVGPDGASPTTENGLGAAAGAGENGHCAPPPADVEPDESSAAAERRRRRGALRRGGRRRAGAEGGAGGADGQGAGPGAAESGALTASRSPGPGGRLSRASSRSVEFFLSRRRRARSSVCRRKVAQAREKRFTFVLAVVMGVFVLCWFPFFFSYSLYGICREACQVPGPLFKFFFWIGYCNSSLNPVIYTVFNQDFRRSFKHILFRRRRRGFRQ
Assay [7] is described as follows: blockers of RIG-like receptor reporter activation – cell-based, Sendai virus stimulus, luciferase, 10K MLSCN set, TLR/RLR signaling modifier project, primary screen (AID 602276;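 active means inhibition at or above 50% at 10 µM; inactive means inhibition below 50%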;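 further: firefly luciferase from ISG56 promoter only with Renilla not read in this screen; 0% = Sendai virus plus DMSO and 100% = medium plus DMSO without virus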). Conditions: HEK293 RL24 IRF3 luciferase reporter, at 10 µM, stronger effect = higher value. On the technique in general: In a reporter assay the amount or activity of a reporter protein is the signal.

The nature of assay [8]: TLR3 IRF3 reporter activation blockers – cell-based, poly I:C stimulus, luciferase, 10K MLSCN set, primary screen (AID 602277;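 active means inhibition of the reporter signal at or above 50%; inactive means inhibition below 50%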). To be noted: HEK293-TLR3 RL24 IRF3 luciferase reporter, at 10 µM, stronger effect = higher value.

Activity calls are given as the source filed them.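 How the source made its calls, unless noted: active means fluorescence slope after compound addition differing from the mean of all screened samples at 99.7% confidence, in either direction; inactive means the rest.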

Chain of Voltage-gated potassium channel subunit beta-2 (Rattus norvegicus) (P62483 whole entry, looked up): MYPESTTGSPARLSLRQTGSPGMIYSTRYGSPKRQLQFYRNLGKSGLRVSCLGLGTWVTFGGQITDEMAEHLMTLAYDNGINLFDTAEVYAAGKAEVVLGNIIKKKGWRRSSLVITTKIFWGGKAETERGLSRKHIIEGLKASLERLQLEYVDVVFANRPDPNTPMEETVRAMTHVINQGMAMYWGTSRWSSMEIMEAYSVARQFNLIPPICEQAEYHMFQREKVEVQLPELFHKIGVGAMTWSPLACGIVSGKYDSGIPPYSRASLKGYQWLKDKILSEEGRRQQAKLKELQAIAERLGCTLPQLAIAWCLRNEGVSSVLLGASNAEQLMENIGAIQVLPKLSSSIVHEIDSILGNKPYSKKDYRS

In the case of `Cc1ccc(S(=O)(=O)N2CCOCC2)cc1C(=O)Nc1nc(-c2cccnc2)cs1`, the cell count in assay [1] was 294. The inhibition (usually the relative decrease from the control value, in per cent) was 10.3% (inactive) in assay [1], -22.3% (inactive) in assay [3], 7.72% (inactive) in assay [7] and 15.3% (inactive) in assay [8]. The inhibition of aggregation in assay [2] was -1.2% (inactive). Further, the nuclei count in assay [2] is 99.3%; in assay [3], 100%. In assay [4], the fluorescence slope was -0.527 (inactive). Further, the NADPH fluorescence slope in assay [5] is 2.5e-05 (inactive). Besides, the slope in assay [6] is 0.00585 (inactive).

Take `Cc1ccc(Nc2nc(N)nc(CN3CCCCCC3)n2)cc1`: the cell count in assay [1] amounted to 350. The inhibition in assay [1] was 6.8% (inactive); in assay [3], 69.8% (active); in assay [7] it was 8.97% (inactive); in assay [8], 24.6% (inactive). The inhibition of aggregation in assay [2] is 2.4% (inactive). For the same compound, the figures for the nuclei count in assay [2] and in assay [3] were 96.1% and 88.8%, respectively. For the same compound, in assay [4], the fluorescence slope was -0.449 (inactive). The NADPH fluorescence slope in assay [5] is -2.5e-05 (inactive). Also, in assay [6], the slope is 0.00438 (inactive).

As to `Cc1csc(NC(=O)CCCSc2nc3ccccc3s2)n1`, in assay [1], the cell count was determined as 387. Moreover, the inhibition was 0.9% (inactive) in assay [1], -33.8% (inactive) in assay [3], 23.5% (inactive) in assay [7] and 26.7% (inactive) in assay [8]. Further, the inhibition of aggregation in assay [2] was 0.5% (inactive). In addition, the nuclei count came to 97.4% in assay [2] and 110% in assay [3]. In assay [4], the fluorescence slope is -0.594 (inactive). In assay [5], the NADPH fluorescence slope was -2.4e-05 (inactive). Further, the slope in assay [6] was 0.00267 (inactive).

`COc1ccc(NC2c3ncccc3C(=O)N2Cc2ccccc2)c(OC)c1` (centres undefined): the cell count in assay [1] is 480. Besides, the inhibition in assay [1] is 1.6% (inactive); in assay [3] it was -31.3% (inactive); in assay [7] it was 7.6% (inactive); in assay [8], 15.8% (inactive). The inhibition of aggregation in assay [2] was -17% (inactive). In addition, the nuclei count in assay [2] is 116%; in assay [3] it was 114%. In addition, the fluorescence slope in assay [4] is -0.609 (inactive). In addition, the NADPH fluorescence slope in assay [5] is -9.3e-06 (inactive). Moreover, the slope in assay [6] was 0.00393 (inactive).

For the compound `Cc1cc(N2CCN(c3ccccn3)CC2)n2nc(C)nc2n1`, the cell count in assay [1] is 435. For the same compound, the inhibition in assay [1] was 3.5% (inactive); in assay [3], -4.2% (inactive); in assay [7], 12.8% (inactive); in assay [8] it was -7.58% (inactive). Also, in assay [2], the inhibition of aggregation was -16.4% (inactive). Also, the results for the nuclei count in assay [2] and in assay [3] were 105% and 111%, respectively. For the same compound, the fluorescence slope in assay [4] was -0.376 (inactive). Also, the NADPH fluorescence slope in assay [5] is -3.3e-05 (inactive). Further, the slope in assay [6] was 0.00609 (inactive).

Turning to `CC(C)OC(=O)CSc1nnc(-c2ccc(O)cc2)n1Cc1ccccc1`, in assay [1], the cell count is 289. For the same compound, the inhibition in assay [1] is -1% (inactive); in assay [3], -57.2% (inactive); in assay [7] it was 20.3% (inactive); in assay [8], 16.8% (inactive). Also, the inhibition of aggregation in assay [2] is 12.9% (inactive). Besides, the nuclei count amounted to 106% in assay [2] and 105% in assay [3]. Further, the fluorescence slope in assay [4] was -0.415 (inactive). Moreover, the NADPH fluorescence slope in assay [5] is -4.5e-05 (inactive). Besides, the slope in assay [6] is 0.00549 (inactive).

Consider `CCOC(=O)CN1CC23C=CC(O2)C(C(=O)Nc2ccc(OC)cc2OC)C3C1=O` (centres undefined), for which the cell count in assay [1] is 563. For the same compound, the inhibition in assay [1] is 8% (inactive); in assay [3], -54% (inactive); in assay [7], 8.81% (inactive); in assay [8] it was 32% (inactive). The inhibition of aggregation in assay [2] is 8.7% (inactive). Moreover, the nuclei count came to 81.1% in assay [2] and 116% in assay [3]. Also, in assay [4], the fluorescence slope was -0.574 (inactive). For the same compound, the NADPH fluorescence slope in assay [5] is -1.5e-05 (inactive). Besides, the slope in assay [6] was 0.00618 (inactive).

For `COc1cc2c(cc1OC)CN(C(=O)COc1ccc(C)c(C)c1)CC2`, the cell count in assay [1] came out at 653. Further, the inhibition is -3% (inactive) in assay [1], 17.1% (inactive) in assay [3], 18.6% (inactive) in assay [7] and 20.9% (inactive) in assay [8]. In addition, in assay [2], the inhibition of aggregation is -11.6% (inactive). The nuclei count in assay [2] and in assay [3] was 106% in each case. Also, the fluorescence slope in assay [4] is -0.456 (inactive). Moreover, the NADPH fluorescence slope in assay [5] is 1.3e-05 (inactive). Further, the slope in assay [6] was 0.00534 (inactive).

As for `CCCCn1c(NCc2ccccc2O)nc2ccccc21`, the cell count in assay [1] amounted to 790. Also, the inhibition in assay [1] is -6.4% (inactive); in assay [3] it was -63% (inactive); in assay [7], 0.354% (inactive); in assay [8] it was 25.3% (inactive). Also, the inhibition of aggregation in assay [2] was 14.4% (inactive). In addition, the values for the nuclei count in assay [2] and in assay [3] were 107% and 120%, respectively. Moreover, the fluorescence slope in assay [4] was -0.567 (inactive). The NADPH fluorescence slope in assay [5] is -5.9e-06 (inactive). Moreover, the slope in assay [6] is 0.00728 (inactive).

In the case of `Fc1cccc2sc(N3CCOCC3)nc12`, in assay [1], the cell count came out at 255. Also, the inhibition was -8.3% (inactive) in assay [1], 6.6% (inactive) in assay [3], -10.5% (inactive) in assay [7] and -45.8% (inactive) in assay [8]. In addition, in assay [2], the inhibition of aggregation is 16.8% (inactive). The nuclei count stood at 68.5% in assay [2] and 51.7% in assay [3]. The fluorescence slope in assay [4] is -0.387 (inactive). Moreover, in assay [5], the NADPH fluorescence slope was -3.9e-05 (inactive). Further, in assay [6], the slope was 0.00353 (inactive).

Take `CCCSc1nc2c(cnn2-c2ccc(C)cc2)c(=O)[nH]1`: in assay [1], the cell count worked out at 671. Also, the inhibition in assay [1] is -5.8% (inactive); in assay [3] it was -17.4% (inactive); in assay [7], -9.65% (inactive); in assay [8], 10.6% (inactive). Besides, the inhibition of aggregation in assay [2] was -5.9% (inactive). Also, the nuclei count in assay [2] was 115%; in assay [3], 113%. In addition, the fluorescence slope in assay [4] was -0.545 (inactive). For the same compound, the NADPH fluorescence slope in assay [5] is -5.2e-06 (inactive). In assay [6], the slope is 0.0075 (inactive).

Turning to `O=C(CC(SCCO)c1ccc2c(c1)OCO2)c1ccco1` (centres undefined), in assay [1], the cell count came to 538. Also, the inhibition is -10.2% (inactive) in assay [1], -60.6% (inactive) in assay [3], -31.1% (inactive) in assay [7] and -69.6% (inactive) in assay [8]. For the same compound, the inhibition of aggregation in assay [2] is -17.3% (inactive). Besides, the results for the nuclei count in assay [2] and in assay [3] were 114% and 128%, respectively. For the same compound, in assay [4], the fluorescence slope was -0.602 (inactive). Moreover, the NADPH fluorescence slope in assay [5] is -5.3e-06 (inactive). In addition, the slope in assay [6] was 0.00625 (inactive).

As to `COc1cccc(CNC(=O)CCS(=O)(=O)c2cccc3nsnc23)c1`, in assay [1], the cell count was 667. Further, the inhibition in assay [1] was -6.5% (inactive); in assay [3], 8.1% (inactive); in assay [7] it was 13.8% (inactive); in assay [8], 24.3% (inactive). The inhibition of aggregation in assay [2] is -34.5% (inactive). Further, the results for the nuclei count in assay [2] and in assay [3] were 112% and 109%, respectively. Moreover, the fluorescence slope in assay [4] was -0.513 (inactive). The NADPH fluorescence slope in assay [5] was -3.9e-05 (inactive). For the same compound, the slope in assay [6] is 0.00504 (inactive).

For `CC1=C(C(=O)NCc2ccccc2)C(c2ccccc2OCC(N)=O)NC(=O)N1` (centres undefined), the cell count in assay [1] came to 355. Besides, the inhibition in assay [1] is -8.1% (inactive); in assay [3], -16.7% (inactive); in assay [7], 6.63% (inactive); in assay [8] it was 14.9% (inactive). The inhibition of aggregation in assay [2] is 14.3% (inactive). Moreover, the nuclei count in assay [2] was 96.4%; in assay [3], 98.2%. For the same compound, in assay [4], the fluorescence slope is -0.428 (inactive). Also, in assay [5], the NADPH fluorescence slope was 7.3e-06 (inactive). For the same compound, in assay [6], the slope was 0.00981 (inactive).
